GPT2 inh = blocks human glutamate pyruvate transaminase 2; 100,000 compounds, 0.25% hits; AID 1671188; Recombinant GPT2, coupled pyruvate oxidase/HRP Amplex Red fluorescence; Q8TD30; Potency, µM (series often up to 57.7 µM), usual class: inhibitors; further: nearly all actives have a fitted effect of over 60% in size
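Recombinant GPT2 (10ng/uL) with 250uM a-KG and 2mM L-alanine, 30 min at room temperature, in HEPES pH 7.5 buffer. Pyruvate detected by pyruvate oxidase/HRP/Amplex Red fluorescence after 30 min in the dark; AOA (50uM) as positive control.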
HEK cytotox = HEK 293 cell cytotoxicity | HEK 293 viability, ATP luminescence (CellTiter-Glo), 48-72 h | Potency, µM (series often up to 115 µM), most hits filed as inhibitors | 94,000 compounds, 6.6% hits | AID 1345083; further: nearly all actives have a fitted effect of over 60% in size
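Cytotoxicity was scored by loss of ATP-coupled luminescence (CellTiter-Glo) in HEK 293 cells. Compound treatment ran 48 or 72 hr at 37 degree Celsius, 5% CO2, 95% humidity.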
hNpr1 antagonist = human Npr1 receptor antagonism; P16066; HEK293 hNpr1 GloSensor cGMP, ANP-stimulated luminescence; Potency, µM (top dose mostly 46.3 µM), most hits filed as inhibitors; 76,000 compounds, 1.6% hits; AID 1347048; calls by dose curve; further: nearly all actives have a fitted effect of over 60% in size
Target sequence (P16066 whole entry, looked up): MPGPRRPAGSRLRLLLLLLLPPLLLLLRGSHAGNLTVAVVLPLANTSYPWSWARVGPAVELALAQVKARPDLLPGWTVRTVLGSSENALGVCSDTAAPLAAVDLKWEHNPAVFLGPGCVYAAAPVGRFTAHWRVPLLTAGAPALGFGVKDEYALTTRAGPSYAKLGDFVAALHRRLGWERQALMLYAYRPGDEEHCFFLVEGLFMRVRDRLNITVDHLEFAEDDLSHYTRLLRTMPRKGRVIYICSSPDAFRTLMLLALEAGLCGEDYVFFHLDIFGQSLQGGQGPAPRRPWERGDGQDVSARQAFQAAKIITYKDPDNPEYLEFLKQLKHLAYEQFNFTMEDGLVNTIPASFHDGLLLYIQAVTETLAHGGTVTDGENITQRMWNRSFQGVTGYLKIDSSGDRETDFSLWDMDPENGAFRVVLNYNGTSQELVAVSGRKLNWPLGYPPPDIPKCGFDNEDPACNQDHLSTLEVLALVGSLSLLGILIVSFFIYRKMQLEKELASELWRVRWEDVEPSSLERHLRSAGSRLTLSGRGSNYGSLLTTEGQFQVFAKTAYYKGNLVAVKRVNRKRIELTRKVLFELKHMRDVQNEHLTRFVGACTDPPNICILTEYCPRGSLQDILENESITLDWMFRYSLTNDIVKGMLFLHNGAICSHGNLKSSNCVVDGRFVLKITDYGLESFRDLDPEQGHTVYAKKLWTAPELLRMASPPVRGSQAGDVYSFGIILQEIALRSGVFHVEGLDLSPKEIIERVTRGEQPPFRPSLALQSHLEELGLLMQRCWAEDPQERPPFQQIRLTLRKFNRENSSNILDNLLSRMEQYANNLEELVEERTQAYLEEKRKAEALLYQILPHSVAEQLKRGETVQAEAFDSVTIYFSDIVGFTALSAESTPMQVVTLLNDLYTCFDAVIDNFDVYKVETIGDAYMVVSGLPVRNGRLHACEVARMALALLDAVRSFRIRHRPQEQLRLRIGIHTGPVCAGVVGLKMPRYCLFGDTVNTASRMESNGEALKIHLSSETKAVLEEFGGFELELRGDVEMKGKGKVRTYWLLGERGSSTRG
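Compound pre-incubated 30 min at room temperature on GloSensor-loaded HEK293 cells stably carrying hNpr1 and the pGS-40F cGMP biosensor. Stimulation uses hNppA at 0.1 nM final; luminescence is taken at baseline and 20 min post-agonist.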
FLuc inh = blocks purified firefly luciferase enzyme activity | purified P. pyralis luciferase, luminescence, biochemical | Potency, µM (series often up to 115 µM), actives largely listed as inhibitors | AID 1347043 | 76,000 compounds, 2.5% hits; further: nearly all actives have a fitted effect of over 65% in size
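Cell-free enzyme assay, 10nM P. pyralis luciferase, luciferin and ATP each at 10uM. Inhibition profiled over a 6-point titration, read as luminescence.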
3T3 cytotox = kills NIH 3T3 cells | NIH 3T3 viability, CellTiter-Glo ATP luminescence, 48-72 h | AID 1345082 | 94,000 compounds, 4.3% hits | Potency, µM (series often up to 96.7 µM), usual class: inhibitors; further: nearly all actives have a fitted effect of over 55% in size
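Viability of NIH 3T3 cells after 48 or 72 hr compound treatment at 37 °C was assessed by CellTiter-Glo, with luminescence imaged following a 10 min room-temperature step.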
Hits are given with their value; . = inactive; ? = inconclusive; / = not tested or not shown; ! = not active in a repeat. The list is not random: actives were taken first. Their share in the collection is about 10%. Unless noted, the call rests on the fitted dose curve; in most records, active means well fitted curve in the direction sought with a large enough effect; inconclusive means small, poorly fitted or top-dose-only effect, or another doubt; inactive means no such curve, though single readings can be large; an effect the other way counts as inactive or inconclusive.

SMILES	GPT2 inh	HEK cytotox	hNpr1 antagonist	FLuc inh	3T3 cytotox
COc1ccc(F)cc1-c1ccc(CN2CCCCC2C(=O)NCc2cccc(F)c2)cc1 (stereo not given)	/	?	/	/	35µM
O=C(Nc1ccc(F)cc1)c1ccc2oc(-c3cccnc3)nc2c1	.	.	/	/	.
COc1ccc(CN[C@@H]2C=C[C@@H](c3c(C)nn(-c4ccc(OC)cc4)c3C)C2)cc1	.	50µM	.	?	32µM
Cn1ccc2c(C(=O)NCc3cccnc3)nc(-c3ccccc3C(F)(F)F)cc21	.	71µM	.	.	45µM
COCc1nc(C2CCCN(C(=O)Cc3ccccc3C)C2)no1 (stereo not given)	.	.	.	.	.
O=C(c1ccncc1)N1CCC2(CC1)NCCc1c2[nH]c2ccccc12	.	.	.	.	.
O=C(NCc1ccccn1)c1ccc(-c2ccc(N3CCCCC3)nc2)cc1	.	22.4µM	.	?	?
COc1ccc(S(=O)(=O)Nc2ccc3n(c2=O)C[C@H]2C[C@@H]3CN(C(=O)Nc3cc(OC)cc(OC)c3)C2)cc1	.	.	.	.	50.1µM
COCC(=O)N1CCCC(C(=O)N2CCCC2c2nc3ccncc3[nH]2)C1 (stereo not given)	.	.	/	/	.
COc1ccccc1CNC(=O)[C@@H]1Cc2cn(C)c3cccc(c23)[C@H](CC(C)C)N1	?	45µM	.	.	50µM
COc1cc(NC(=O)C2CCN(C(=O)c3ncn4c3COC(c3ccccc3)C4)CC2)cc(OC)c1 (stereo not given)	.	.	.	25µM	.
O=C(NCc1ccc(F)cc1F)c1ccc2nnc(C3CCOCC3)n2c1	/	.	/	/	.
COc1cc(F)ccc1-c1nc(-c2c(C)noc2C)cc2[nH]c(C)cc12	.	?	.	.	35µM
CN(C)C(=O)N1CCC2(CC1)CN(Cc1ccc(O)cc1)Cc1ccccc1O2	.	.	/	/	.
COc1ccc(NC(=O)c2cn3cc(-c4ccccc4)sc3n2)cc1	.	?	/	/	.
COc1ccccc1-c1ccc(C(=O)N2CCC(NC(=O)Nc3ccc(Cl)cc3)CC2)cc1	.	31.6µM	/	/	?
Fc1ccc(CNc2cc3c(cn2)CN(Cc2ccncc2)CCN3)cc1	.	.	.	.	.
N#Cc1ccccc1S(=O)(=O)N[C@H]1CO[C@H]2[C@@H]1OC[C@H]2OC(=O)Nc1ccc(Oc2ccccc2)cc1	.	?	11µM	40µM	?
COCCNC(=O)C1CCN(c2nccc(Nc3ccc(C)cc3)n2)CC1	.	?	/	/	?
O=C(Cc1ccc(F)cc1)N1CCc2nc(-c3ccc(Cl)cc3)nc(-c3ccccc3)c2C1	.	35µM	.	.	?
CCOC(=O)[C@@H]1CN(C(=O)C(CC)CC)[C@H]2c3cccc(C)c3O[C@@H]12	/	.	/	/	?
O=C(C1CCOC1)N1CC(Oc2cccc(-c3nc(-c4ccccc4)no3)c2)C1 (stereo not given)	.	?	.	44.7µM	?
Oc1ccc(CCC2CCCCN2Cc2nc(Cc3cccc(F)c3)no2)cc1 (stereo not given)	.	22µM	.	.	?
O=C(Nc1ccc(S(=O)(=O)Nc2ccccc2Cl)c(Cl)c1)c1ccccn1	.	/	/	/	/
COC(=O)[C@@H]1Cc2c([nH]c3ccccc23)[C@H]2C[C@@H](NCCN(C)C)C[C@@H](c3cccc(Cl)c3)N21	.	6.3µM	.	?	4.5µM
SMILES	GPT2 inh	HEK cytotox	hNpr1 antagonist	FLuc inh	3T3 cytotox
Cc1ccc(-c2ncc(C(=O)Nc3ccccc3Cl)c(-c3ccncc3)n2)cc1	.	.	.	.	.
COCC(=O)N[C@H]1C[C@H]2C(=O)NC[C@@H](CCC(=O)NCc3cccnc3)N2C1	.	.	.	.	.
COc1cccc(C(=O)NCCn2ccn3nc(-c4ccc(C)c(C)c4)cc3c2=O)c1	.	.	.	?	.
O=C(NCc1ccccc1Cn1cccn1)c1ccc2cccc(F)c2n1	.	?	.	.	?
CCOC(=O)C1(Cc2ccccc2C)CCCN(C(=O)c2csc(C)n2)C1 (stereo not given)	.	.	.	40µM	.
COC(=O)[C@@H]1Cc2c[nH]c3cccc(c23)[C@H](CC(C)C)N1	.	?	.	.	.
CC(=O)N1CCCC(C(=O)N2CCC3(CC2)CC(=O)Nc2ccccc2O3)C1 (stereo not given)	.	.	/	/	.
O=C(NC1CCCCC1)c1ccc2nnc(Cc3ccco3)n2c1	.	.	/	/	.
O=[S+]([O-])(c1cccnc1)c1nnn2c1nc(N1CCCCC1)c1ccccc12	.	?	/	/	?
O=C(c1ccc2c(c1)OCO2)N1CC2(Cc3ccccc3NC2=O)C1	.	.	/	/	?
OC1(c2csc(CN3CCN(c4ccccn4)CC3)n2)CCN(C2CCCC2)CC1	.	.	.	.	.
Cc1ccccc1CC(=O)NCc1nnc2cc(-c3nc(C4CC4)no3)ccn12	.	.	.	.	.
COc1ccccc1OCCNC(=O)CC1=C2CCCCC2N(Cc2ccccc2)C1=O (stereo not given)	.	?	.	.	.
Cc1ccc(-c2noc(CCCC(=O)N3CCC(c4nc(C(=O)N5CCCC5)c(C)o4)CC3)n2)cc1	.	35µM	/	/	?
CC(C)NC(=O)c1ccc(-c2ccc(N3CCCCCC3)nc2)cc1	.	?	?	.	?
Cc1cc(C)cc(C(=O)N2CCC(n3cc(-c4nc(C)no4)nn3)CC2)c1	.	.	.	.	.
Fc1ccccc1Nc1cnc2ccc(-c3ccccc3)nn12	?	100µM	.	.	?
CN(C)c1ccc(-c2nnc([C@H]3CCN(Cc4ccccc4)C3)o2)cc1	.	?	.	63µM	?
Cc1ccc(CNC(=O)c2ccc(-c3ccc(N4CCCCC4)nc3)cc2)o1	.	?	.	14.1µM	.
C1CNC(c2nc(CCOCC3CC3)no2)C1 (stereo not given)	.	.	.	.	.
COc1cccc(Nc2ncc3c(n2)C(C)(C(=O)NCC2CC2)CC3)c1 (stereo not given)	.	50.1µM	.	.	?
O=C(c1ccccc1F)N1CCCC2(CNc3ncccc3[S+](=O)([O-])N2)C1 (stereo not given)	/	.	/	/	.
